# From PubChem BioAssay (EPA / NIEHS)
# Results filed as inconclusive are left out. The source made the active and inactive calls. Rule for the calls, unless noted: active = hit-call score of the fitted dose curve at least 0.9, where 1 is the maximum; inactive = score below 0.9.
# Columns and labels:
# [1] = read-out: Monokine induced gamma interferon (MIG), CXCL9 (gene 4283); assay: BSK_3C_MIG: BioMAP Diversity Plus: 3C Assay for Monokine induced gamma interferon (MIG) Biomarker Activity (AID 2283021); settings: primary human endothelial cells (HUVEC); actives raise or lower the signal;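 for AC50: MIG protein level measured by immunoassay in the treated endothelial cultures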
# In short: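 Read-out is ELISA detection of MIG on human umbilical vein endothelial cells, taken 24 h after dosing. Gain or loss of signal was scored relative to DMSO controls using bidirectional curve fitting.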
# [2] = BSK_3C_SRB: Viability Assessment in the BioMAP Diversity Plus: 3C Assay (AID 2283023); settings: primary human endothelial cells (HUVEC);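 note: fitted both ways against DMSO so a hit may be signal rise or drop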
# In short: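 HUVEC, 24 h post-dose; 10% TCA fix, 0.1% SRB stain, A560 nm. Bidirectional curve fit vs DMSO negative control.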
# [3] = read-out: Matrix Metallopeptidase 1 (MMP1), MMP1 (gene 4312); assay: BSK_BE3C_MMP1: BioMAP Diversity Plus: BE3C Assay for Matrix Metallopeptidase 1 (MMP1) Biomarker Activity (AID 2283024); settings: primary human bronchial epithelial cells; actives raise or lower the signal
# In short: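 Human bronchial epithelial cells (BE3C system) exposed to compound for 24 h; MMP1 then quantified by ELISA. Activity was fitted in both directions relative to DMSO.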
# [4] = BSK_3C_Vis: BioMAP Diversity Plus: 3C Assay for Morphology Visualization (AID 2283025); settings: primary human endothelial cells (HUVEC);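 note: fitted both ways so gain or loss versus DMSO counts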;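 for AC50: light microscopy image of cell morphology used as background control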
# In short: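 Chemicals were added to primary human umbilical vein endothelium, cells were incubated 24 h, and morphology was then visualized by light microscopy. Gain or loss of signal was fitted bidirectionally relative to DMSO.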
# [5] = read-out: Pselectin, SELP (gene 6403); assay: BSK_4H_Pselectin: BioMAP Diversity Plus: 4H Assay for Pselectin Biomarker Activity (AID 2283026); settings: primary human endothelial cells (HUVEC); actives raise or lower the signal
# In short: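 ELISA read-out of P-selectin on human umbilical vein endothelium after 24 h of dosing. Values derive from bidirectional fitting relative to DMSO. Parallel SRB protein staining flagged overt cytotoxicity.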
# [6] = BSK_4H_SRB: Viability Assessment in the BioMAP Diversity Plus: 4H Assay (AID 2283027); settings: primary human endothelial cells (HUVEC);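 note: cells exposed to compound for 24 h before staining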;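 for AC50: curves fitted both ways versus DMSO so AC50 may be loss or gain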
# In short: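 Human umbilical vein endothelial cells were dosed with chemical and, after 24 h, fixed with 10% TCA, stained with 0.1% sulforhodamine B, and read at 560 nm to give total protein as a cytotoxicity measure. Bidirectional fitting relative to DMSO control.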
# [7] = read-out: Thrombomodulin, THBD (gene 7056); assay: BSK_3C_Thrombomodulin: BioMAP Diversity Plus: 3C Assay for Thrombomodulin Biomarker Activity (AID 2283029); settings: primary human endothelial cells (HUVEC); actives raise or lower the signal
# In short: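 Read-out is ELISA of thrombomodulin on human umbilical vein endothelium 24 h after chemical dosing. Gain or loss of signal is scored relative to DMSO. Overt cytotoxicity is checked in parallel cultures by sulforhodamine B staining.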
# [8] = read-out: Urokinase-type plasminogen activator receptor (uPAR), PLAUR (gene 5329); assay: BSK_4H_uPAR: BioMAP Diversity Plus: 4H Assay for Urokinase-type plasminogen activator receptor (uPAR) Biomarker Activity (AID 2283030); settings: primary human endothelial cells (HUVEC); actives raise or lower the signal
# In short: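 HUVEC, 24 h post-dose; uPAR by ELISA; bidirectional fit vs DMSO baseline.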
# [9] = read-out: Human Leukocyte Antigen - DR isotype (HLADR), HLA-DRA (gene 3122); assay: BSK_BE3C_HLADR: BioMAP Diversity Plus: BE3C Assay for Human Leukocyte Antigen - DR isotype (HLADR) Biomarker Activity (AID 2283032); settings: primary human bronchial epithelial cells; actives raise or lower the signal
# In short: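 ELISA read-out of HLA-DR on human lung bronchial epithelial primary cells, measured 24 h post-dosing. Both increases and decreases were scored relative to DMSO vehicle.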
# [10] = read-out: Vascular cell adhesion molecule 1 (VCAM1), VCAM1 (gene 7412); assay: BSK_4H_VCAM1: BioMAP Diversity Plus: 4H Assay for Vascular cell adhesion molecule 1 (VCAM1) Biomarker Activity (AID 2283033); settings: primary human endothelial cells (HUVEC); actives raise or lower the signal;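 for outcome: cell-surface VCAM-1 protein measured by ELISA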
# In short: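 ELISA read-out of VCAM-1 on human umbilical vein endothelium 24 hours after chemical dosing; gain or loss of signal was fitted relative to DMSO, with sulforhodamine B staining of parallel cultures flagging overt cytotoxicity.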
# [11] = read-out: Interferon-gamma inducible Protein 10 (IP10), CXCL10 (gene 3627); assay: BSK_BE3C_IP10: BioMAP Diversity Plus: BE3C Assay for Interferon-gamma inducible Protein 10 (IP10) Biomarker Activity (AID 2283034); settings: primary human bronchial epithelial cells; actives raise or lower the signal
# In short: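 Chemical is dosed onto human lung bronchial epithelial primary cells, cultures are incubated 24 h, and IP-10 is then quantified by ELISA. Gain or loss of signal is fitted in both directions relative to DMSO.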
# [12] = read-out: Monokine induced gamma interferon (MIG), CXCL9 (gene 4283); assay: BSK_BE3C_MIG: BioMAP Diversity Plus: BE3C Assay for Monokine induced gamma interferon (MIG) Biomarker Activity (AID 2283035); settings: primary human bronchial epithelial cells; actives raise or lower the signal;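 for outcome: MIG protein measured by ELISA in BE3C cultures after 24 h of dosing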
# In short: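 ELISA read-out of MIG in human lung bronchial epithelial primary cultures, 24 h post-dosing. Bidirectional curve fit vs DMSO baseline.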
# [13] = read-out: Transforming growth factor beta 1 (TGFb1), TGFB1 (gene 7040); assay: BSK_BE3C_TGFb1: BioMAP Diversity Plus: BE3C Assay for Transforming growth factor beta 1 (TGFb1) Biomarker Activity (AID 2283036;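 for outcome: TGF-b1 protein level measured by ELISA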); settings: primary human bronchial epithelial cells; actives raise or lower the signal
# In short: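 Primary human lung bronchial epithelial cells; compound exposure 24 h; TGF-b1 by ELISA; bidirectional fit, DMSO baseline. Parallel SRB total-protein staining for cytotoxicity.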
# [14] = read-out: Plasminogen activator inhibitor-1 (PAI1), SERPINE1 (gene 5054); assay: BSK_BE3C_PAI1: BioMAP Diversity Plus: BE3C Assay for Plasminogen activator inhibitor-1 (PAI1) Biomarker Activity (AID 2283037); settings: primary human bronchial epithelial cells; actives raise or lower the signal
# In short: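 Primary human lung bronchial epithelial cells; chemical dosing; 24 h; PAI-1 measured by ELISA; bidirectional fit referenced to DMSO as negative control.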
# [15] = read-out: urokinase plasminogen activator (uPA), PLAU (gene 5328); assay: BSK_BE3C_uPA: BioMAP Diversity Plus: BE3C Assay for urokinase plasminogen activator (uPA) Biomarker Activity (AID 2283038); settings: primary human bronchial epithelial cells; actives raise or lower the signal;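 for outcome: uPA protein level quantified by ELISA in cell cultures; uPA read one day after compound addition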
# In short: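 ELISA read-out of uPA in human lung primary bronchial epithelial cultures, 24 h post-dosing. Gain or loss of signal fitted bidirectionally relative to DMSO baseline; cytotoxicity checked in parallel cultures via SRB total protein stain.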
# [16] = read-out: Urokinase-type plasminogen activator receptor (uPAR), PLAUR (gene 5329); assay: BSK_BE3C_uPAR: BioMAP Diversity Plus: BE3C Assay for Urokinase-type plasminogen activator receptor (uPAR) Biomarker Activity (AID 2283039); settings: primary human bronchial epithelial cells; actives raise or lower the signal;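 for outcome: uPAR protein level measured by ELISA on the cells; cells exposed to compound for one day before measurement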
# In short: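 Human bronchial epithelial primary cells; chemical exposure 24 h; uPAR by ELISA; bidirectional fit vs DMSO control.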
# [17] = read-out: Interleukin-6 (IL6), IL6 (gene 3569); assay: BSK_CASM3C_IL6: BioMAP Diversity Plus: CASM3C Assay for Interleukin-6 (IL6) Biomarker Activity for (AID 2283040); settings: primary human coronary artery smooth muscle cells; actives raise or lower the signal
# [18] = target: human Vitamin D Receptor (VDR), VDR (gene 7421) (UniProt P11473); assay: ATG_VDR_TRANS: Attagene TRANS-FACTORIAL HepG2 Assay for human Vitamin D Receptor (VDR) (AID 2283022; active = hit-call score of the fitted dose curve at least 0.9, where 1 is the maximum)
# Chain of human Vitamin D Receptor (VDR), VDR (gene 7421) (P11473 whole entry, looked up, the tested form may be a part): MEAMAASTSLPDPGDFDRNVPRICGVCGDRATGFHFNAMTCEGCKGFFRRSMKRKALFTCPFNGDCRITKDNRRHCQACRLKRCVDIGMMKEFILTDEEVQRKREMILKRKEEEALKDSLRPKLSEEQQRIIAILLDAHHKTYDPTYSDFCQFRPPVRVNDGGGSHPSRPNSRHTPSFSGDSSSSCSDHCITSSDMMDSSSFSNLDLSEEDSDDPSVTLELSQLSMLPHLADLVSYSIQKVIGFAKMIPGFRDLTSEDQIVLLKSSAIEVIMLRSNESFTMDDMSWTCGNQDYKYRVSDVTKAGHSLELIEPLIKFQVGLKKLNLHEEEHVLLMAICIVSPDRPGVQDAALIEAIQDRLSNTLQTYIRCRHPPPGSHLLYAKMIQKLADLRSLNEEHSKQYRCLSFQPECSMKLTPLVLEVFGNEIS
# In short: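 RT-PCR/capillary electrophoresis read-out of reporter mRNA induction in transiently transfected HepG2; 24 h dosing; chimeric NR-Gal4 (TRANS format); gain-of-signal fit against DMSO baseline.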
# [19] = read-out: Vascular endothelial growth factor receptor 2 (Homo sapiens) (UniProt P35968); assay: BSK_4H_VEGFRII: BioMAP Diversity Plus: 4H Assay for Vascular endothelial growth factor receptor 2 (VEGFR2) Biomarker Activity (AID 2283031); settings: primary human endothelial cells (HUVEC); actives raise or lower the signal;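 for AC50: cell-surface VEGFR2 protein level quantified by ELISA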
# In short: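 HUVEC (human primary), 4H system; 24 h post-dose; VEGFRII by ELISA; bidirectional curve fit vs DMSO baseline; gain or loss of signal scored.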
smiles,measurement,setting,value
CC(=O)[O][Hg][c]1ccccc1,AC50,[1],2.73 µM (active)
same,AC50,[2],0.146 µM (active)
same,AC50,[3],2.93 µM (active)
same,AC50,[4],0.954 µM (active)
same,AC50,[5],1.29 µM (active)
same,AC50,[6],1.68 µM (active)
same,AC50,[7],3.83 µM (active)
same,AC50,[8],1.74 µM (active)
same,AC50,[9],0.355 µM (active)
same,AC50,[10],2.37 µM (active)
same,AC50,[11],0.94 µM (active)
same,AC50,[12],2.01 µM (active)
same,AC50,[13],0.148 µM (active)
same,AC50,[14],1.42 µM (active)
same,AC50,[15],1.06 µM (active)
same,AC50,[16],1.8 µM (active)
same,AC50,[17],3.56 µM (active)
O=P(O)(O)CN(CP(=O)(O)O)CP(=O)(O)O,outcome,[18],inactive
ClC1=C(Cl)[C@]2(Cl)[C@H]3[C@H]([C@H]4C=C[C@H]3C4)[C@@]1(Cl)C2(Cl)Cl,outcome,[1],inactive
same,outcome,[18],inactive
same,AC50,[2],7.55 µM (active)
same,outcome,[3],inactive
same,AC50,[4],13.6 µM (active)
same,AC50,[5],7.17 µM (active)
same,outcome,[6],inactive
same,outcome,[7],inactive
same,outcome,[8],inactive
same,AC50,[19],2.01 µM (active)
same,AC50,[9],13.1 µM (active)
same,AC50,[10],7.9 µM (active)
same,outcome,[12],inactive
same,AC50,[13],3.12 µM (active)
same,AC50,[14],3.97 µM (active)
same,outcome,[15],inactive
same,outcome,[16],inactive
same,outcome,[17],inactive
CCCCCCCCc1ccc(O)cc1,AC50,[1],36 µM (active)
same,outcome,[18],inactive
same,AC50,[2],31.2 µM (active)
same,AC50,[3],31.7 µM (active)
same,AC50,[4],39.3 µM (active)
same,AC50,[5],25.6 µM (active)
same,AC50,[6],34.3 µM (active)
same,AC50,[7],34.3 µM (active)
same,AC50,[8],37.2 µM (active)
same,AC50,[9],33 µM (active)
same,AC50,[10],33.2 µM (active)
same,AC50,[11],31.9 µM (active)
same,AC50,[12],37.7 µM (active)
same,AC50,[13],30.5 µM (active)
same,AC50,[14],33.9 µM (active)
same,AC50,[15],32.7 µM (active)
same,AC50,[16],32.5 µM (active)
same,AC50,[17],20.1 µM (active)
NC(=S)Nc1ccccc1,outcome,[1],inactive
same,outcome,[18],inactive
same,outcome,[2],inactive
same,outcome,[3],inactive
same,outcome,[4],inactive
same,outcome,[5],inactive
same,outcome,[6],inactive
same,outcome,[7],inactive
same,outcome,[8],inactive
same,outcome,[19],inactive
same,outcome,[9],inactive
same,outcome,[10],inactive
same,outcome,[11],inactive
same,outcome,[12],inactive
same,outcome,[13],inactive
same,outcome,[14],inactive
same,outcome,[15],inactive
same,outcome,[16],inactive
same,outcome,[17],inactive
CCC(=O)C(CC(C)N(C)C)(c1ccccc1)c1ccccc1 (configuration not stated),outcome,[1],inactive
same,outcome,[2],inactive
same,outcome,[3],inactive
same,outcome,[4],inactive
same,outcome,[5],inactive
same,outcome,[6],inactive
same,outcome,[7],inactive
same,outcome,[8],inactive
same,outcome,[19],inactive
same,outcome,[9],inactive
same,outcome,[10],inactive
same,outcome,[11],inactive
same,outcome,[12],inactive
same,outcome,[13],inactive
same,outcome,[14],inactive
same,outcome,[15],inactive
same,outcome,[16],inactive
same,outcome,[17],inactive
CC(=O)OC(c1ccccc1)C(Cl)(Cl)Cl (configuration not stated),outcome,[1],inactive
same,outcome,[2],inactive
same,outcome,[3],inactive
same,outcome,[5],inactive
same,outcome,[6],inactive
same,outcome,[7],inactive
same,outcome,[8],inactive
same,outcome,[19],inactive
same,outcome,[9],inactive
same,outcome,[10],inactive
same,outcome,[11],inactive
same,outcome,[12],inactive
same,outcome,[14],inactive
same,outcome,[15],inactive
same,outcome,[16],inactive
same,outcome,[17],inactive
